Laboratory results as given in PubChem BioAssay (NCI).
The panel holds about 79,000 compounds, 15% with a hit somewhere; the sample as a whole holds those more often. No stated cut-off is given here; in the data, active means growth inhibition above about 70%; inactive means the rest.

Legend:
[1] = NCI Yeast Anticancer Drug Screen. Data for the rad50 strain (AID 155);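 further: 0% = growth of vehicle-only cultures of the same strain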; conditions: S. cerevisiae rad50 strain growth inhibition, hits give high values; at 50.0 µM unless noted
Outline: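 A DNA repair-deficient yeast mutant serves as the test organism; compound-induced growth inhibition is calculated against vehicle-treated cells.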

[2] = NCI Yeast Anticancer Drug Screen. Data for the mec2-1 strain (AID 157); conditions: S. cerevisiae mec2-1 strain, hits give high values; at 50.0 µM unless noted
Outline: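 Cells of the genetically defined mec2-1 yeast strain are incubated with test compound. Inhibition of growth is calculated against vehicle-treated controls.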

[3] = NCI Yeast Anticancer Drug Screen. Data for the sgs1 mgt1 strain (AID 161);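 further: 0% = growth of cultures given vehicle only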; conditions: S. cerevisiae sgs1 mgt1 strain, hits give high values; at 50.0 µM unless noted
Outline: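 Mutant yeast exposed to compound; growth scored against vehicle-only wells.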

[4] = NCI Yeast Anticancer Drug Screen. Data for the cln2 rad14 strain (AID 165);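 further: 0% = growth equal to vehicle treated cultures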; conditions: S. cerevisiae cln2 rad14 strain, hits give high values; at 50.0 µM unless noted
Outline: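 The screen exposed genetically defined yeast (cln2 rad14) to test compounds and scored growth inhibition relative to vehicle-treated controls.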

[5] = NCI Yeast Anticancer Drug Screen. Data for the bub3 strain (AID 167); conditions: S. cerevisiae bub3 mutant strain, hits give high values; at 50.0 µM unless noted
Outline: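 Inhibition values come from growth of compound-treated mutant yeast normalised to vehicle-treated controls.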

[6] = NCI Yeast Anticancer Drug Screen. Data for the mlh1 rad18 strain (AID 175); conditions: S. cerevisiae mlh1 rad18 strain growth inhibition, hits give high values; at 50.0 µM unless noted
Outline: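 Compound-treated yeast growth, normalised to vehicle controls. Strain bears defined DNA repair mutations.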

Measured: growth inhibition

O=C1c2ccccc2C(=O)c2c1ccc1c3ccccc3n(-c3ccccc3)c21
inactive: [1] 7.4% | [2] 4.2% | [3] 18.4% | [4] -5.2% | [5] 6.65% | [6] 15.7%

[CH3][Sn]([CH3])([S]P(=S)(c1ccccc1)c1ccccc1)[S]P(=S)(c1ccccc1)c1ccccc1
inactive: [1] 25.1% | [2] 31.7% | [3] 18.7% | [4] -15.8% | [5] 19.1% | [6] 43.9%

O=C1OCC=C1Sc1ccccc1
inactive: [1] -1.7% | [2] -8.05% | [3] -13.4% | [4] -7.7% | [5] -2.4% | [6] -8.8%

COC1CC(n2ccc(=O)[nH]c2=O)OC1CO (stereo not given)
inactive: [1] -8.25% | [2] -10.6% | [3] 2.65% | [4] 28.1% | [5] -25.6% | [6] 6.4%

O=C(CCc1ccccc1)On1nnc2ccccc2c1=O
inactive: [1] -19.1% | [2] -14.2% | [3] -29.8% | [4] 9.9% | [5] -14.6% | [6] -29.1%

OCc1ccccc1Sc1ccccc1CO
inactive: [1] 15.8% | [2] -8.6% | [3] 2.6% | [4] 11.8% | [5] -31.6% | [6] 24%

O=C(CNC(=O)C(CSC(c1ccccc1)c1ccccc1)NC(=O)C(CSC(c1ccccc1)(c1ccccc1)c1ccccc1)NC(=O)OCc1ccccc1)OC(c1ccccc1)c1ccccc1 (stereo not given)
inactive: [1] 4.15% | [2] 3.1% | [3] -6.25% | [4] -4.25% | [5] -1.85% | [6] 20.7%

O=C(/C=C/c1ccc(OCC(=O)N2CCN(c3ccccc3)CC2)cc1)c1ccccc1
inactive: [1] 13% | [2] 16% | [3] 35.6% | [4] -5.95% | [5] 16.7% | [6] 10.7%

CCOc1cccc(C=N)c1O
inactive: [1] 35.8% | [2] -0.55% | [3] 51.9% | [4] 36.4% | [5] -1.75% | [6] 46.5%

CC1(C)N=C(N)N=C(N)N1CCCOc1ccc(N)cc1
inactive: [1] 33.2% | [2] -4.65% | [3] 11.8% | [4] 5.2% | [5] -3.55% | [6] 1.1%

Nc1nc(-c2ccco2)cc(-c2ccco2)n1
inactive: [1] -23.4% | [2] -23.2% | [3] -18.8% | [4] 12.8% | [5] -20.1% | [6] -31.1%

COc1ccc(N2C(=O)c3c(c4[nH]c5ccc(OC)cc5c4c4ccc(C(C)(C)C)cc34)C2=O)cc1
inactive: [1] -8.85% | [2] -7.95% | [3] 4.4% | [4] 7.2% | [5] -2.95% | [6] 26.6%

COC(=O)CC1C(C)(C)C(=O)C2CC3=C4CC(=O)OC(c5ccoc5)C4(C)CCC3C1(C)C2=O (stereo not given)
inactive: [1] 1.3% | [2] 2.4% | [3] -20.1% | [4] -8.3% | [5] -31.9% | [6] 16.8%

C=C(Br)CN(C#N)CC(=C)Br
inactive: [1] -24.4% | [2] -18.1% | [3] 13.8% | [4] -4.25% | [5] -10.5% | [6] -56.9%

CC(=O)c1cccc(OC(=O)Nc2ccccc2)c1
inactive: [1] 6.45% | [2] -10.2% | [3] 2.5% | [4] 4.3% | [5] -1.45% | [6] 22.4%

COC(=O)c1cc2c(cc1/C=C/C=O)OCO2
inactive: [1] -20% | [2] -15.8% | [3] -19.4% | [4] -27.9% | [5] -11% | [6] 13.8%

O=C(ON=C1C=CC(=NOC(=O)c2ccccc2)C=C1)c1ccccc1
inactive: [1] 10.2% | [2] -20.6% | [3] 9.35% | [4] 17.3% | [5] 1.15% | [6] 7.6%

Nc1nc(N)c2ncn(Cc3ccccc3)c2n1
inactive: [1] -41.2% | [2] -34.4% | [3] -9.95% | [4] -14.1% | [5] -16.1% | [6] -13.9%

O=C1CN(C2OC(CO)C(O)C2O)C(=O)NC1=O (stereo not given)
inactive: [1] 41.8% | [2] 14.2% | [3] 55.2% | [4] -11.2% | [5] 9.15% | [6] 24.4%

Cc1ccc(C)c(NC(=O)Nc2ccccc2)c1
inactive: [1] 3.3% | [2] 4.25% | [3] -7.2% | [4] -25.1% | [5] 0.35% | [6] 1%
